What all share (assay): NCI-60 one-dose screen, 48 h (100 = growth as untreated, 0 = no growth, -100 = all killed)
Assay [1] relates to HT29 colon. The settings on record: 10 µM unless noted.
Assay [2] has as its system SNB-75 CNS. Particulars: 10 µM unless noted.
Assay [3] relates to SNB-19 CNS. The settings on record: 10 µM unless noted.
Assay [4] concerns U251 CNS. The settings on record: 10 µM unless noted.
Assay [5] has as its system PC-3 prostate. The settings on record: 10 µM unless noted.
The subject of assay [6] is SK-MEL-5 melanoma. Particulars: 10 µM unless noted.
For assay [7], the system named is UACC-62 melanoma. Particulars: 10 µM unless noted.
The test system of assay [8] is LOX IMVI melanoma. Particulars: 10 µM unless noted.
Assay [9] has as its system SK-MEL-28 melanoma. The settings on record: 10 µM.
Assay [10] deals with SK-MEL-2 melanoma. The settings on record: 10 µM unless noted.
Assay [11] relates to EKVX NSCLC. The settings on record: 10 µM unless noted.
Assay [12] has as its system SN12C renal. Particulars: 10 µM unless noted.
The subject of assay [13] is UO-31 renal. Particulars: 10 µM unless noted.
The subject of assay [14] is TK-10 renal. Particulars: 10 µM unless noted.
The subject of assay [15] is ACHN renal. Particulars: 10 µM unless noted.
Assay [16] deals with CAKI-1 renal. Particulars: 10 µM unless noted.
The test system of assay [17] is A498 renal. The settings on record: 10 µM unless noted.
The subject of assay [18] is CCRF-CEM leukemia. Particulars: 10 µM unless noted.
Assay [19] has as its system MOLT-4 leukemia. Particulars: 10 µM unless noted.
For assay [20], the system named is SR leukemia. The settings on record: 10 µM unless noted.

About 83,000 compounds went through this panel and 20% of them were active in at least one assay; those are over-represented in the sample as a whole.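 Method: cells in 96-well plates; compound added at one concentration; 48 h incubation; percent growth measured; values under 10 scored active.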 A number with no mark means an inactive call. Active and inactive are the calls of the source.

Consider `CCCCC1COc2cccc3c2N1C=C/C3=C\C(=O)N(C)c1ccccc1` (stereo not given), for which the growth was 49.7% in assay [1]; 72.1% in assay [2]; 52.3% in assay [3]; 33.9% in assay [4]; 51.2% in assay [5]; 13.4% in assay [6]. For the same compound, the growth was 36% in assay [7]; 51.2% in [8]; 75% in assay [9]; 71.1% in assay [10]; 45.8% in assay [11]; 64.9% in assay [12]. Also, the growth in assay [13] was 59.3%; in [14] it was 108%; in assay [15], 68.9%; in [16], 72%; in assay [17] it was 86.1%; in assay [18] it was 47.6%. Moreover, the growth in assay [19] is 55.7%; in assay [20] it was 66.6%.
Take `CCOC(=O)c1c(C=O)nc2ccccc2c1/C=C/c1ccc(Cl)cc1`: the growth was 112% in [1]; 79.7% in [2]; 92.8% in assay [3]; 92.6% in assay [4]; 91.4% in [5]; 83.1% in [6]. The growth was 102% in assay [7]; 96.9% in assay [8]; 103% in assay [9]; 105% in assay [10]; 81.6% in [11]; 96.7% in [12]. Moreover, the growth was 72.7% in assay [13]; 122% in [14]; 89.1% in assay [15]; 89.6% in assay [16]; 103% in assay [17]; 76.6% in [18]. In assay [19], the growth is 78.9%.
With `Cn1cc(-c2ccc3ncc(-c4ccc(CC(=O)Nc5cc(C(C)(C)C)no5)cc4)nc3c2)cn1`, the growth in assay [1] is 51.6%; in assay [2], 43.7%; in [3], 62.6%; in assay [4], 40.8%; in assay [5], 49.7%; in assay [6], 28.7%. For the same compound, the growth in assay [7] was 42.6%; in assay [8] it was 45.7%; in [9] it was 53.2%; in assay [10] it was 38.1%; in assay [11], 50%; in assay [12], 26.8%. Moreover, the growth in assay [13] was 2.84% (active); in assay [14], 50.8%; in [15], 15.2%; in assay [16] it was 16.6%; in [17], 17.9%; in assay [18], 50.6%. The growth was 30.7% in assay [19] and 16% in assay [20].
Take `Cc1nc2ccccc2c(/C=C/c2ccccc2)c1C(=O)/C=C/c1ccc(Cl)cc1`: the growth in [1] is -8.66% (active); in assay [2] it was 57.8%; in assay [3], 13.6%; in assay [4] it was -33.2% (active); in assay [5] it was 33.9%; in [6], 32.4%. Further, the growth in assay [7] was 34.9%; in assay [8] it was -90.3% (active); in [9] it was 19.2%; in assay [10], 14.7%; in assay [11] it was 39.9%; in [12], 19.7%. The growth is 11.1% in [13]; 21.9% in assay [14]; 14.3% in assay [15]; 12.6% in assay [16]; 36.7% in assay [17]; 3.51% (active) in [18]. The growth in assay [19] is 5.62% (active).
`COc1ccc(OC)c(/C=C/C(=O)c2c(C)nc3ccccc3c2/C=C/c2ccccc2)c1`: the growth was 37.2% in [1]; 59.2% in [2]; 80.9% in assay [3]; 54.1% in assay [4]; 59.4% in assay [5]; 82.9% in [6]. Further, the growth is 50.1% in [7]; 42.8% in assay [8]; 95.1% in assay [9]; 72.2% in assay [10]; 79.4% in assay [11]; 58.1% in assay [12]. For the same compound, the growth in assay [13] was 60.3%; in assay [14] it was 112%; in assay [15], 74.6%; in assay [16] it was 54.4%; in assay [17], 83.2%; in [18], 9.58% (active). The growth in [19] is 10.2%.
As to `Cn1c(/C=C(\C#N)c2cccc(C(F)(F)F)c2)nc2c(N3CCOCC3)nc(Cl)nc21`, the growth is -41.5% (active) in [1]; -22.7% (active) in assay [2]; 56.3% in [3]; 2.31% (active) in assay [4]; -42.6% (active) in assay [5]; 9.34% (active) in [6]. The growth in assay [7] is -81.1% (active); in assay [8], -87.9% (active); in assay [9], -87.2% (active); in assay [10], -21.2% (active); in assay [11], -76.2% (active); in [12], -0.107% (active). Moreover, the growth in assay [13] was -100% (active); in assay [14], -67% (active); in [15] it was -100% (active); in assay [16] it was -94% (active); in assay [17], 10.8%; in [18], 4.85% (active). Moreover, the growth in [19] is -14.3% (active).
Regarding `O=c1oc2ccc(Cl)cc2c(=O)n1-c1ccc(Cl)cc1F`, the growth was 7.06% (active) in assay [1]; -25.3% (active) in assay [2]; 18.4% in assay [3]; -4.3% (active) in [4]; 2.03% (active) in assay [5]; -87% (active) in [6]. Besides, the growth in [7] is -10.7% (active); in assay [8], 3.62% (active); in assay [9] it was 0.566% (active); in assay [10], -31% (active); in [11] it was 9.78% (active); in assay [12] it was 2.13% (active). Further, the growth in assay [13] is 6.59% (active); in [14], 6.66% (active); in [15], 4.37% (active); in assay [16] it was -16.8% (active); in assay [17], -71.7% (active); in assay [18] it was 5.21% (active). Further, the growth in assay [19] is -25.1% (active).
Regarding `O=C(c1nc2ccccc2[nH]1)C1C(c2cccc([N+](=O)[O-])c2)C2CC3CCCCC3N2[C@@]12C(=O)Nc1cc(Cl)ccc12` (stereo not given in full), the growth in assay [1] was 13.5%; in assay [2] it was 15.1%; in [3] it was 39.1%; in assay [4], 32.4%; in assay [5], 19.6%; in assay [6], 45.4%. The growth was 33.5% in assay [7]; 19.7% in [8]; 55.3% in assay [9]; 41.4% in [10]; 31.3% in [11]; 33.2% in assay [12]. Moreover, the growth in [13] is -19.5% (active); in assay [14], 46.9%; in [15], 21.2%; in assay [16] it was 12.2%; in assay [17], -1.86% (active); in [18] it was 25.5%. The growth was 8.76% (active) in assay [19] and 6.09% (active) in assay [20].

The values above are taken from PubChem BioAssay (NCI).
